USP1-UAF1 inh – Inhibitors of USP1/UAF1: Primary Screen | AID 743255, 2014 | 390,000 tested, 0.23% active | recombinant USP1/UAF1, Ub-Rhodamine cleavage fluorescence | Ubiquitin carboxyl-terminal hydrolase 1 (Homo sapiens), O94782 | Potency, µM (series often up to 57.1 µM), hits mostly inhibitors; note: nearly all actives have a fitted effect of over 60% in size
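High-throughput fluorogenic screen: 1nM USP1/UAF1 complex, Ub-Rho substrate 150nM final, 50mM HEPES pH 7.8 with 0.5mM EDTA, 0.1 mg/ml BSA, 1mM TCEP and 0.01% Tween-20.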
S2 tox – Viability Counterscreen for Primary qHTS for Inhibitors of ATXN expression; S2 cells (HEK-293 line with an ATXN2-luciferase reporter) viability, CellTiter-Fluor protease fluorescence, 24 h; Potency, µM (highest dose often 56.7 µM), actives largely listed as cytotoxic; 400,000 tested, 0.49% active; note: nearly all actives have a fitted effect of over 40% in size
USP2a inh – qHTS Assay for Inhibitors of Ubiquitin-specific Protease USP2a Using CHOP2 as the Reporter | USP2 core, Ub-CHOP2 coupled fluorogenic reporter, 485/531 | Potency, µM (highest dose often 38.3 µM), usual class: inhibitors | 330,000 tested, 0.01% active | Ubiquitin carboxyl-terminal hydrolase 2 (Homo sapiens), O75604
Target sequence (O75604 whole entry, looked up): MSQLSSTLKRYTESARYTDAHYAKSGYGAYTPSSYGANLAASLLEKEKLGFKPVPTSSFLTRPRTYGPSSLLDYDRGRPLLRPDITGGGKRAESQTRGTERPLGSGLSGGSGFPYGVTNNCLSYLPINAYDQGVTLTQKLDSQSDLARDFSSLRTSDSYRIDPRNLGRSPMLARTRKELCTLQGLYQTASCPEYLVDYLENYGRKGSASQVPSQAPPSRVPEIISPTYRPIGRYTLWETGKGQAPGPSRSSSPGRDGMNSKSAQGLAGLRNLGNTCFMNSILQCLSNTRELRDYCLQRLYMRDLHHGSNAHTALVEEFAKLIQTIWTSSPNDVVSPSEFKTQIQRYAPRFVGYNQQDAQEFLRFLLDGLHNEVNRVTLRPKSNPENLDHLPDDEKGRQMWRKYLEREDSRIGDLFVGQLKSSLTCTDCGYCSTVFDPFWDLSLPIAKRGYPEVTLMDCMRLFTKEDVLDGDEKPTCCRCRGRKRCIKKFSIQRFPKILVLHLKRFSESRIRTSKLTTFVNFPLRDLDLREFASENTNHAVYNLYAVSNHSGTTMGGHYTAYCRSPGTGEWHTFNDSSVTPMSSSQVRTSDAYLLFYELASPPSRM
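Deubiquitinase activity read as fluorescence (485/531 nm) after Ub-CHOP2 cleavage activates the enterokinase reporter on its substrate; USP2 core 10nM, Ub-CHOP2 and substrate 25nM each, 30min compound preincubation then 60min RT; data normalized to NEM, curves fitted.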
IL1B secr inh – qHTS for Inhibitors of Inflammasome Signaling: IL-1-beta AlphaLISA Primary Screen. 360,000 tested, 4.7% active. activity change, % at 57.5 µM. AID 743279, 2014. THP-1 LPS/ATP IL-1B secretion, AlphaLISA, 16 h; hits give low values; in the data active = activity change below about -50%; inconclusive = mostly about -30% to -49%
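THP-1 cells pretreated 1 hr with compounds (up to 57.5 uM final), then stimulated with LPS (250 ng/mL final) plus ATP (1.25 mM final); secreted IL-1B measured by AlphaLISA after 16 hr, decreased signal indicating inhibition.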
ATXN2 expr inh – Primary qHTS for Inhibitors of ATXN expression. HEK-293 ATXN2-luciferase reporter, luminescence, 24 h. Potency, µM (titrated, usually from 57 µM), most hits filed as inhibitors. 360,000 tested, 0.72% active. AID 1745845, 2022; note: nearly all actives have a fitted effect of over 55% in size
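ATXN2-luciferase reporter cells (luciferase flanked by upstream and downstream ATXN2 gene portions) were treated 24 h at 37 °C with compounds at up to 57 uM. SteadyGlo luminescence gave expression; GF-AFC fluorescence gave viability.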
Large screens that a line does not name were inactive; ! = not confirmed by another sample. This is a sample that favours compounds with a hit; in the whole collection about 4.8% have one here. Unless noted, calls come from the whole dose curve; as a rule, active = well fitted curve in the direction sought with a large enough effect; inconclusive = small, poorly fitted or top-dose-only effect, or another doubt; inactive = no such curve, though single readings can be large; an effect the other way counts as inactive or inconclusive.

CC(C)(C)c1ccc(C(O)c2ncc(-c3ccccc3)[nH]2)cc1 (stereo not drawn)	none (no result: USP1-UAF1 inh, USP2a inh)
CN(C)CCCN(C(=O)c1ccc(Br)s1)c1nc2cc3c(cc2s1)OCO3	S2 tox inconclusive, IL1B secr inh -101, ATXN2 expr inh inconclusive
CC(C)(C)C(=O)N1CCN(c2ccc(NC(=O)c3ccc([N+](=O)[O-])o3)cc2)CC1	S2 tox inconclusive, IL1B secr inh -96
CCC(=O)N(C)C[C@H]1Oc2cc(Br)ccc2S(=O)(=O)N([C@@H](C)CO)C[C@H]1C	none (no result: USP2a inh)
FC(F)Oc1ccc(NC(=S)NNc2ccnc3cc(Cl)ccc23)cc1	S2 tox inconclusive, IL1B secr inh -93, ATXN2 expr inh inconclusive
Nc1ccccc1NC(=O)c1ccc(CNc2nccc(-c3cccnc3)n2)cc1	none (no result: USP1-UAF1 inh, S2 tox, USP2a inh, IL1B secr inh)
CSc1ccc2c(c1)C(N1CCN(C)CC1)Cc1ccc(F)cc1S2 (stereo not drawn)	IL1B secr inh -56 (no result: USP2a inh, ATXN2 expr inh)
O=C(NCCCC1CCCC1)C1CCC(=O)N(Cc2ccc(Cl)cc2)C1 (stereo not drawn)	IL1B secr inh -68.6
CCc1nc(N)nc(N)c1-c1ccc(NCCN)c([N+](=O)[O-])c1	S2 tox inconclusive (no result: USP2a inh)
CCOC(=O)c1ccc(NC(=O)Cn2nc(C)c3ccccc3c2=O)cc1	USP1-UAF1 inh inconclusive
Cc1ncc([N+](=O)[O-])n1C	none (no result: USP1-UAF1 inh, USP2a inh, IL1B secr inh)
COc1ccc2c(c1)[nH]c1c(N3CCN(Cc4ccc5c(c4)OCO5)CC3)ncnc12	S2 tox 10µM, IL1B secr inh -105, ATXN2 expr inh 14µM
COCCSc1ccccc1C(=O)NCc1ccc(S(N)(=O)=O)cc1	none
CC1=C/C(=C(/c2ccc(O)c(C)c2)c2ccccc2S(=O)(=O)O)C=CC1=O	S2 tox inconclusive
COC(=O)c1ccc(N2CCCCC2)c(NC(=O)c2ccco2)c1	none
CN(C)CCN(C(=O)/C=C/c1cccs1)c1nc2ccc(F)cc2s1	S2 tox inconclusive, IL1B secr inh -66
COc1cccc2c1C(=O)c1c(O)c3c(c(O)c1C2=O)CC(O)(C(=O)CO)CC3OC1CC(N(C)C)C(O)C(C)O1 (stereo not drawn)	USP1-UAF1 inh inconclusive, IL1B secr inh -100, ATXN2 expr inh inconclusive (no result: S2 tox, USP2a inh)
COc1cccc2c1C(=O)c1c(O)c3c(c(O)c1C2=O)C[C@@](O)(C(=O)CO)C[C@@H]3O[C@H]1C[C@H](N)[C@H](O[C@@H]2CCCCO2)[C@H](C)O1	S2 tox 16µM, ATXN2 expr inh 0.4µM (no result: USP1-UAF1 inh, USP2a inh, IL1B secr inh)
CCOC(=O)[C@]12CCC=C1N(Cc1ccc3c(c1)OCO3)C(=O)[C@H](CC(=O)NCCCOC)C2	none (no result: USP1-UAF1 inh, USP2a inh)
CC1CCCN(C(=O)c2ccc(-c3ccccc3Cl)o2)C1 (stereo not drawn)	none
COc1ccccc1/C=C/C(=O)Nc1cccnc1Cl	IL1B secr inh -55
CCOC(=O)C1CCCN(C(=O)c2cc(Nc3ccc(OC)c(OC)c3)nc3ccccc23)C1 (stereo not drawn)	IL1B secr inh -93
CCN(CC)CCCCNc1ncc2cc(-c3cc(OC)cc(OC)c3)c(NC(=O)NC(C)(C)C)nc2n1	S2 tox 8.91µM, ATXN2 expr inh inconclusive
CCOC(=O)c1c(NC(=O)c2cccnc2)sc(C)c1C	IL1B secr inh -54
CN(C)c1ccc(N=Cc2nc(-c3ccccc3)oc2OC(=O)c2ccccc2)cc1	S2 tox inconclusive
CCC(C)Cn1cnc2c(SCc3ccccc3F)nc(N)nc21 (stereo not drawn)	IL1B secr inh -56 (no result: USP2a inh)
CCc1nc2ccc(C(=O)Nc3cc(-c4ccccc4)ccc3OC)cn2c1N(CCN(C)C)CC1CC1	S2 tox 28.2µM, IL1B secr inh inconclusive, ATXN2 expr inh inconclusive (no result: USP1-UAF1 inh, USP2a inh)
CCN1C(=O)C(CC(=O)Nc2ccc(OC)cc2)N(CCCN2CCN(c3ccc(F)cc3)CC2)C1=S (stereo not drawn)	none
O=C(C[n+]1cc(Br)cc2ccccc21)c1ccc(Cl)cc1	none
